# D1 agonist: agonists of human D1 dopamine receptor | HEK293 T-REx D1 cells, calcium flux, agonist mode | activation, % at 2 µM | P21728 | actives 1% (n = 360,000); in the data active = activation above about 30%
# Target sequence (P21728 whole entry, looked up): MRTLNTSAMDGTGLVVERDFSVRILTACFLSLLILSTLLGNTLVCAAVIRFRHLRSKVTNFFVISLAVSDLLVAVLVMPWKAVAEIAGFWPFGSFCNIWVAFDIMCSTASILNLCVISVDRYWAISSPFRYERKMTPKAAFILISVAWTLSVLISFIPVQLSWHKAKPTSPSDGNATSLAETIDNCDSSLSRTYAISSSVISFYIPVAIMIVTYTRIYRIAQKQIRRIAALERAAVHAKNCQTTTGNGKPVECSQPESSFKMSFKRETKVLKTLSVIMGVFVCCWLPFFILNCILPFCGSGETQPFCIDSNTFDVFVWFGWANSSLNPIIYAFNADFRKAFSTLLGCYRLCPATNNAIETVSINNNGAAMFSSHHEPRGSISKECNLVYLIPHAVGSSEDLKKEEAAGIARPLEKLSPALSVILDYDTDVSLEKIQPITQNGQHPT
#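 Tetracycline-induced HEK293 TREx D1 cells, force-coupled to calcium signalling, were dye-loaded with a no-wash calcium kit. Compound was pin-added after a 10 s baseline. Fluorescence was read kinetically at 1 cycle/s for 180 s, with calcium rises flagged as agonism.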
# ERG Ets-DNA blk: ERG Ets/DNA interaction inhibition. P11308. Potency, µM (highest dose often 76.9 µM), usual class: inhibitors. fluorescence polarization, His-ERG Ets domain / labelled DNA. actives 0.028% (n = 370,000); active = well fitted inhibition curve with a large enough effect in the polarisation, with a control signal flat; inconclusive = small, poorly fitted or top-dose-only effect, or effect the other way, or a change in a side signal; inactive = no such curve, though single readings can be large or run the other way; the % refers to the polarisation;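 also: polarization taken with two DNA probes labelled with fluorescein and Texas red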
#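 His-tagged ERG Ets domain (1 uM in the protein solution; 300mM KCl, 50mM Tris-HCl, 1mM EDTA, 1mM DTT, pH 7.5) received compound, then a probe mix of 5 nM fluorescein-DNA and 100nM Texas-615-DNA. Fluorescence polarization was read for both dyes.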
# D1 PAM: potentiators of human D1 dopamine receptor; P21728; HEK293 TREx D1 cells, calcium flux, dopamine EC20 potentiation; potentiation, % at 10 µM; actives 0.036% (n = 360,000); AID 504651; in the data active = potentiation above about 30%
# D1 antag: human D1 dopamine receptor antagonism | P21728 | HEK293 TREx D1 cells, calcium flux, dopamine EC80; hits give low values | activity change, negative = inhibition, % at 10 µM | actives 3.2% (n = 360,000); in the data active = activity change below about -30%
#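 Antagonism measured as reduced calcium response to an EC80 dopamine addition following 180 s compound pre-read; cells were inducible HEK293 Trex D1 plated overnight at 30 C, read kinetically at 1 cycle/sec.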
# D3 ag: D3 dopamine receptor (human) agonism | actives 0.58% (n = 410,000) | AID 652048 | D3R DiscoveRx beta-arrestin cells, luminescence, 90 min | P35462 | max activation, %; in the data active = max activation above about 30%
#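 Agonist mode: compounds and dopamine controls were applied to plated cells for 90 min at 37 degrees C after an overnight attachment at 1500 cells/well. Luminescent read-out followed 30 - 60 minutes at room temperature with DiscoveRx detection reagent.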
# D3 antag: antagonists of human D3 dopamine receptor; P35462; D3R cells, DiscoveRx beta-arrestin luminescence, antagonist mode; hits give low values; max response, negative = inhibition, %; actives 2.5% (n = 360,000); AID 652054; in the data active = max response below about -50%; inconclusive = no clear call, values can overlap the other calls
#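 Cells plated overnight at 1500 cells/well, then exposed to library compounds with dopamine controls for 90 minutes at 37 degrees C. DiscoveRx reagent added for 30–60 minutes at room temperature; luminescence read, quantitative HTS format.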
# Numbers stand for hits; . = inactive; ? = inconclusive; / = not tested or not shown. This is a sample that favours compounds with a hit; in the whole collection about 6.1% have one here.
SMILES,D1 agonist,ERG Ets-DNA blk,D1 PAM,D1 antag,D3 ag,D3 antag
O=c1cc(CN2CC=C(c3ccccc3)CC2)c2c(ccc3ccccc32)o1,.,.,.,.,.,.
O=[N+]([O-])c1cc(F)c(N2CCCCCC2)cc1N1CCNCC1,.,.,.,.,.,.
CNC1(c2ccccc2Cl)CCCCC1=O (stereo unspecified),/,.,/,/,.,.
CCC1(CC)C(=O)N(C)C(=O)NC1=NC,.,.,.,-35,.,.
CC(=O)NC(Cc1ccc(N(CCCl)CCCl)cc1)C(=O)NC(CC(C)C)C(=O)O (stereo unspecified),.,.,.,.,.,.
CCCC[N+]12C3C[C@H](C4[C@H](O)[C@]5(C[C@@H]41)c1ccccc1N(C)[C@@H]35)[C@H](CC)[C@H]2O (stereo partly specified),.,.,.,.,.,.
NC(=O)c1ccc(C(=O)Nc2ccc([As](=O)(O)O)cc2)cc1,.,/,.,.,/,/
O=C1CN=C(c2ccccc2)c2c(sc3c2CCCC3)N1,.,.,.,.,.,.
CN1C[C@H](CO)C=C2c3cccc4[nH]cc(c34)C[C@H]21,.,.,.,-76.4,.,-78.1
CN1CCN(c2ccc([N+](=O)[O-])c(NCc3ccco3)c2)CC1,.,.,.,-31.2,.,-74.7
COc1ccc2ccccc2c1CNCCc1ccccc1,.,.,.,.,.,.
C[N+](C)(C)CCCCCCCCCC[N+](C)(C)C,.,?,.,.,.,.
CC1=C(N2CC2)C(=O)C(CO)=C(N2CC2)C1=O,/,.,/,/,.,-95.6
COc1ccc(Br)cc1CNCCc1ccc2c(c1)OCO2,/,.,/,/,.,.
COC(=O)C1=C(c2c(C)noc2C)C[C@@H]2CC[C@H]1N2C(=O)N1CCCCC1,.,.,.,.,.,.
Brc1ccc2c(c1)C(OC1CN3CCC1CC3)c1ccccc1CS2 (stereo unspecified),.,.,.,-36,.,?
COc1ccc(OC)c(C(O)C2CCCCN2)c1 (stereo unspecified),.,.,.,.,.,-61.3
C[C@H]1OC[C@@H](C[N+](C)(C)C)O1,47,.,.,.,.,.
Oc1c(Br)cc(Br)cc1CN1CCN(Cc2ccccc2)CC1,.,.,.,.,.,?
Clc1cccc(CNCCc2ccc3c(c2)OCO3)c1,.,.,.,.,.,?
Cc1ccc(C2CC3CCC(C2)N3Cc2ccccc2F)cc1 (stereo unspecified),.,.,.,.,.,-82
Cc1cc(C)cc(N2C(=O)/C(=C\c3ccc(N4CCN(C)CC4)o3)C(=O)NC2=S)c1,44,.,.,.,.,.
COC(=O)C1C2CC[C@@H](CC1OC(=O)c1ccccc1)N2 (stereo partly specified),/,.,/,/,41,.
CN1CCN(c2nc3c(c(=O)[nH]2)CCC3)CC1,.,.,.,.,.,.
O=C(OC1CCN(CCCl)CC1)C(c1ccccc1)c1ccccc1,.,.,.,.,.,-95
SMILES,D1 agonist,ERG Ets-DNA blk,D1 PAM,D1 antag,D3 ag,D3 antag
CC1(C)CC(CCNCc2ccc3c(c2)OCO3)(Cc2ccccc2)CCO1 (stereo unspecified),61,.,.,.,.,.
NC(=O)c1ccc(OCCC(O)N2CC=C(c3ccc(F)cc3)CC2)cc1 (stereo unspecified),.,.,.,.,.,-57
Cc1cc(C)cc(N2C(=O)NC(=O)/C(=C\c3cccn3-c3ccc(Cl)cc3)C2=O)c1,.,.,.,.,.,-72
COC(=O)C1=C(c2ccc(C(C)=O)cc2)C[C@@H]2CC[C@H]1N2C(=O)N1CCC(C)CC1,.,.,.,.,.,.
COC(COC(N)=O)C1=C(N2CC2)C(=O)C(C)=C(N2CC2)C1=O (stereo unspecified),/,/,/,/,.,.
NC(=O)c1ccsc1NC(=O)COC(=O)Cc1ccccc1,.,.,.,-32.4,.,.
CCOCCCNC(=O)CN1C2CCC1CC(O)(c1ccc(OC)cc1)C2 (stereo unspecified),.,/,.,.,.,-72
CCOC(=O)[C@]12Cc3cc(C)ccc3[C@H]1N(Cc1ccccc1)C(=O)c1cc(F)c(F)cc12,/,/,/,/,.,.
C/C=C1\CN2[C@H]3C[C@@]45c6ccccc6N(C)[C@H]4[C@@H]2CC1C3[C@H]5O (stereo partly specified),/,.,/,/,.,-63

# Compound activity (PubChem)
